Data on 8 molecules can be found in PubChem BioAssay (NCI).

Among the test systems are NCI-H23 lung; NCI-H226 lung; NCI-H322M lung; HOP-62 NSCLC; NCI-H460 lung; NCI-H522 lung; A549/ATCC NSCLC; 786-0 renal; COLO 205 colon; DU-145 prostate; K-562 leukemia; MALME-3M melanoma; MDA-MB-231 breast; RXF 393 renal; SF-268 CNS; SF-295 CNS; SF-539 CNS; UACC-257 melanoma; M14 melanoma; HCT-15 colon.
What all share (assay): NCI-60 one-dose screen, 48 h (100 = growth as untreated, 0 = no growth, -100 = all killed)
Common to all, as to conditions: 10 µM unless noted

Structures are written as SMILES. Compounds without any hit were thinned out: in the full panel of roughly 83,000, 20% have a hit.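 Negative percent growth values reflect cell death: -40 means 40% of the cells present at the start died, and -100 means all died.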 A number with no mark means an inactive call. Calls of active or inactive are those of the source. Rule for the calls: active = growth percent below 10; inactive = the rest.

`COc1cc([C@@H]2c3cc4c(cc3C(O[C@@H]3O[C@@H]5CO[C@@H](c6cccs6)OC5[C@H](O)[C@H]3O)C3COC(=O)[C@@H]32)OCO4)cc(OC)c1O` (stereo not given in full): the growth was -32.5% (active) with NCI-H23 lung; -53.9% (active) in the assay with NCI-H226 lung; 7.81% (active) in the assay on NCI-H322M lung; -39.8% (active) in the assay with HOP-62 NSCLC; -36.7% (active) in the assay on NCI-H460 lung; -53.7% (active) in the assay on NCI-H522 lung. For the same molecule, the growth with A549/ATCC NSCLC is -48.3% (active); with 786-0 renal it was -40.6% (active); with COLO 205 colon it was -23.8% (active); in the assay on DU-145 prostate it was -33.4% (active); in the assay with K-562 leukemia, 4.5% (active); in the assay with MALME-3M melanoma, -28.7% (active). In addition, the growth was -18.8% (active) in the assay with MDA-MB-231 breast; -72.3% (active) in the assay with RXF 393 renal; -17.1% (active) with SF-268 CNS; -19.9% (active) with SF-295 CNS; -35.5% (active) in the assay on SF-539 CNS; -19.7% (active) in the assay with UACC-257 melanoma. Further, the growth in the assay on M14 melanoma is -43.2% (active); with HCT-15 colon, 5.54% (active).
Take `ClC1=C(Cl)C(=C2C(Cl)=C(Cl)C(Cl)=C2Cl)C(Cl)=C1Cl`: the growth in the assay on NCI-H23 lung is 97.9%; in the assay on NCI-H226 lung, 101%; with NCI-H322M lung, 97.7%; in the assay with HOP-62 NSCLC it was 90.1%; in the assay on NCI-H460 lung, 103%; in the assay with NCI-H522 lung, 79%. Besides, the growth was 90.2% in the assay with A549/ATCC NSCLC; 103% in the assay on 786-0 renal; 103% with COLO 205 colon; 106% in the assay with DU-145 prostate; 87.1% with K-562 leukemia; 106% with MALME-3M melanoma. The growth in the assay on MDA-MB-231 breast was 110%; in the assay with RXF 393 renal, 106%; in the assay on SF-268 CNS it was 102%; with SF-295 CNS, 99.2%; with SF-539 CNS, 104%; in the assay on UACC-257 melanoma, 92.3%. In addition, the growth with M14 melanoma was 102%; with HCT-15 colon, 106%.
For `CC1SC(c2c(Cl)cccc2Cl)N(NC(=O)c2[nH]c3ccc(F)cc3c2-c2ccccc2)C1=O` (stereo not given), the growth was 48% in the assay with NCI-H23 lung; 58.5% in the assay with NCI-H226 lung; 4.84% (active) with NCI-H322M lung; -44.6% (active) in the assay with HOP-62 NSCLC; 8.08% (active) with NCI-H460 lung; 69% with NCI-H522 lung. Besides, the growth in the assay on A549/ATCC NSCLC is -1.11% (active); in the assay with 786-0 renal, 33.8%; with COLO 205 colon, 35.1%; with DU-145 prostate it was 24.1%; in the assay on K-562 leukemia, 71.6%; with MALME-3M melanoma it was 1.97% (active). For the same molecule, the growth in the assay with MDA-MB-231 breast is 0.445% (active); in the assay on RXF 393 renal, 26.5%; in the assay on SF-268 CNS it was 44.3%; in the assay on SF-295 CNS, 6.65% (active); in the assay with SF-539 CNS it was 71.5%; in the assay on UACC-257 melanoma, 93.9%. For the same molecule, the growth in the assay with M14 melanoma was 62.8%; with HCT-15 colon it was 65.1%.
With `Clc1ncn[nH]1`, the growth in the assay with NCI-H23 lung was 106%; with NCI-H226 lung it was 102%; in the assay with NCI-H322M lung it was 98.4%; with HOP-62 NSCLC it was 98.6%; with NCI-H460 lung it was 111%; in the assay on NCI-H522 lung, 94.9%. The growth in the assay on A549/ATCC NSCLC was 98.1%; with 786-0 renal, 103%; in the assay with COLO 205 colon, 104%; in the assay on DU-145 prostate, 110%; in the assay on K-562 leukemia, 105%; in the assay with MALME-3M melanoma, 103%. Moreover, the growth with MDA-MB-231 breast was 112%; in the assay on RXF 393 renal it was 102%; in the assay on SF-268 CNS, 104%; with SF-295 CNS it was 78.6%; in the assay on SF-539 CNS, 99.8%; in the assay on UACC-257 melanoma it was 95%. In addition, the growth is 105% in the assay on M14 melanoma and 98.6% with HCT-15 colon.
`c1ccc2cc(C[n+]3ccn(CCCCCCCn4cc[n+](Cc5ccc6ccccc6c5)c4)c3)ccc2c1`: the growth in the assay with NCI-H23 lung is 14.4%; in the assay on NCI-H226 lung it was 59.5%; with NCI-H322M lung, 58.6%; in the assay with HOP-62 NSCLC, 32.6%; in the assay with NCI-H460 lung, 14.6%; in the assay on NCI-H522 lung, 5.87% (active). Also, the growth in the assay with A549/ATCC NSCLC is 26.7%; with 786-0 renal, 95.8%; in the assay on COLO 205 colon, 20%; in the assay on DU-145 prostate it was 49.2%; in the assay with K-562 leukemia it was 19.1%; with MALME-3M melanoma it was -9.13% (active). Further, the growth in the assay with MDA-MB-231 breast was 49%; in the assay on RXF 393 renal, 74%; with SF-268 CNS, 34.4%; in the assay on SF-295 CNS, 21.6%; with SF-539 CNS, 33.4%; in the assay with UACC-257 melanoma, 15.8%. The growth in the assay on M14 melanoma was 47.1%; with HCT-15 colon, 82.6%.
On to `O=C1c2ccccc2C(=O)c2c1cccc2-n1nnc2ccccc21`, for which the growth was 106% in the assay on NCI-H23 lung; 103% in the assay with NCI-H226 lung; 118% in the assay on NCI-H322M lung; 101% in the assay with HOP-62 NSCLC; 111% in the assay on NCI-H460 lung; 86% in the assay on NCI-H522 lung. Besides, the growth is 116% in the assay with A549/ATCC NSCLC; 106% in the assay with 786-0 renal; 116% in the assay with COLO 205 colon; 108% in the assay on DU-145 prostate; 95.6% with K-562 leukemia; 132% with MALME-3M melanoma. For the same molecule, the growth was 125% in the assay with MDA-MB-231 breast; 111% in the assay with RXF 393 renal; 103% in the assay on SF-268 CNS; 120% with SF-295 CNS; 112% in the assay with SF-539 CNS; 127% in the assay on UACC-257 melanoma. Moreover, the growth is 127% in the assay on M14 melanoma and 102% in the assay with HCT-15 colon.
Regarding `O=C1C[C@@H]2/C(=C(O)\C=C\c3ccccc3)C(=O)C=C[C@@H]2O1`, the growth was 77% with NCI-H23 lung; 39.9% with NCI-H226 lung; 26.1% with NCI-H322M lung; 2.64% (active) in the assay with HOP-62 NSCLC; 12.1% in the assay with NCI-H460 lung; -66.3% (active) with NCI-H522 lung. Also, the growth with A549/ATCC NSCLC is 36.7%; with 786-0 renal it was -46.7% (active); in the assay on COLO 205 colon it was -73.4% (active); in the assay with DU-145 prostate, -16.8% (active); with K-562 leukemia, 14.3%; in the assay with MALME-3M melanoma it was -35.1% (active). Also, the growth in the assay with MDA-MB-231 breast was -45.7% (active); with RXF 393 renal it was -92.9% (active); in the assay on SF-268 CNS, 11.6%; in the assay on SF-295 CNS, 71.2%; in the assay with SF-539 CNS, -43.3% (active); in the assay on UACC-257 melanoma, -43.4% (active). Also, the figures for the growth with M14 melanoma and in the assay on HCT-15 colon were -65.9% (active) and -7.83% (active), respectively.
With `CCN(CC)CCCCNc1c2ccccc2[n+](C)c2c1[nH]c1ccccc12`, the growth with NCI-H23 lung is -35.9% (active); in the assay on NCI-H226 lung, -11.8% (active); in the assay with NCI-H322M lung, -35.5% (active); with HOP-62 NSCLC, -3.3% (active); in the assay on NCI-H460 lung it was 3.4% (active); in the assay with NCI-H522 lung, -84.7% (active). Also, the growth is 2.8% (active) with A549/ATCC NSCLC; -7.1% (active) with 786-0 renal; -65.9% (active) in the assay with COLO 205 colon; -0.206% (active) with DU-145 prostate; -20.8% (active) in the assay with K-562 leukemia; -63.9% (active) with MALME-3M melanoma. For the same molecule, the growth was -0.507% (active) with MDA-MB-231 breast; -55.6% (active) with RXF 393 renal; -16.2% (active) in the assay on SF-268 CNS; -47.1% (active) in the assay with SF-295 CNS; -40.6% (active) with SF-539 CNS; -42.6% (active) in the assay on UACC-257 melanoma. The results for the growth in the assay with M14 melanoma and in the assay with HCT-15 colon were -28.4% (active) and 80.2%, respectively.
